In PubChem BioAssay (Tox21):
Values joined by “and” are separate entries in the source; they are usually repeats but may differ in a detail not shown here. Identical values can stand only once. Values without a mark were called inactive. Records with an inconclusive call do not appear. Active and inactive are the calls of the source. Calls come from the whole dose curve.

molecular target: Acetylcholinesterase (Homo sapiens) (UniProt P22303); assay: Acetylcholinesterase (AChE) small molecule antagonists: enzyme-based qHTS assay (AID 1347397); settings: Potency: AChE enzyme activity inhibition; outcome: AChE enzyme activity inhibition; series mostly up to 115 µM; activity change, negative = inhibition: at the top concentration; note: nearly all actives have a fitted effect of over 55% in size
Sequence (P22303 whole entry, looked up): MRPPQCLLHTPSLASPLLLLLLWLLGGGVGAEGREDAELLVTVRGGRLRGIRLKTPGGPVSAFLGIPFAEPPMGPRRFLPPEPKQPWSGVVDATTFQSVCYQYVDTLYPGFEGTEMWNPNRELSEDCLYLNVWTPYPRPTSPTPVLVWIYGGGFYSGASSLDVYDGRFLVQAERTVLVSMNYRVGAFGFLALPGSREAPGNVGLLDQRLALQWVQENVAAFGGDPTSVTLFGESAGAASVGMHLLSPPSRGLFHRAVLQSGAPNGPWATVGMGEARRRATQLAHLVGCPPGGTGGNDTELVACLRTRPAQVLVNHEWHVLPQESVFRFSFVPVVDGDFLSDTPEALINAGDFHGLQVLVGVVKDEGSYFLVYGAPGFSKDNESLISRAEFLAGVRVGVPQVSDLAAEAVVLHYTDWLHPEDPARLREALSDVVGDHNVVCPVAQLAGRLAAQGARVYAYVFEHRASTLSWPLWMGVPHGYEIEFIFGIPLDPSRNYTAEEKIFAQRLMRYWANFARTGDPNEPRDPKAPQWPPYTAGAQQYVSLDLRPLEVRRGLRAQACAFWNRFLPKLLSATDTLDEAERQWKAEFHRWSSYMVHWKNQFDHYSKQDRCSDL
How it was run: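 In this quantitative HTS, compounds from the Tox21 10K collection were preincubated 30 min at ambient temperature with recombinant human AChE dispensed at 50 mU/mL. Hydrolysis of acetylthiocholine was then followed for 10 min by DTNB colour development.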
% is set by controls: 0 for no effect and ±100 for the full control effect.

Compound	activity change, negative = inhibition	Potency
O=C(O)c1nc(Cl)c(Cl)c(Cl)c1Cl	-0.526%	
O=C1c2ccccc2C(=O)C1c1ccc(Br)cc1	0.945% [at 53 µM]	
CC(C)(Oc1ccc(CCNC(=O)c2ccc(Cl)cc2)cc1)C(=O)O		inactive
C[Si]1(C)O[Si](C)(C)O[Si](C)(C)O[Si](C)(C)O1		inactive
CC(C)C(=O)OC/C=C/c1ccccc1	0.619%	
c1cnc2c(n1)CCCC2	0.139%	
O=C1OC(c2ccc(O)cc2)(c2ccc(O)cc2)c2ccccc21		inactive
Cc1ccccc1OCC(O)CO (stereo not given)	-0.54% [at 53 µM]	
CCCCCCCC/C=C\CCCCCCCCN	1.22% [at 53 µM]	
CCOC(=O)C1=NN(c2ccccc2)C(=O)C1	-1.54%	
Cc1onc(-c2ccccc2)c1C(=O)Cl	0.81% [at 53 µM]	
OC[C@@H](O)C(O)[C@@H](O)CO (stereo not given in full)	0.136%	
CC(C=O)Cc1ccc(C(C)C)cc1 (stereo not given)	-15.5%	
CCc1cc(Cc2cc(CC)cc(C(C)(C)C)c2O)c(O)c(C(C)(C)C)c1	-2.76%	
CN(C)c1ccc(C(=N)c2ccc(N(C)C)cc2)cc1		inactive
CN1CCC[C@@H]1c1cccnc1	4.52% [at 53 µM]	
CC(Cl)C(Cl)Cl (stereo not given)	4.13%	
O=C(O)CCCCCC(=O)O	-0.273%	
Oc1ccc2c(c1)-c1ccccc1C2	0.526%	
C[C@]12CCC(=O)C=C1CC[C@@H]1[C@@H]2CC[C@@]2(C)[C@H]1CC[C@]2(O)C(=O)CO	0.415% [at 53 µM]	
CCN(CCC#N)c1ccccc1	0%	
CN1CCC(=C2c3ccccc3CCc3cccnc32)CC1	-1.52% [at 53 µM]	
O=c1[nH]c(=O)c2cn[nH]c2[nH]1	1.23%	
NC(=S)Nc1cccc2ccccc12	-0.679% [at 10.5 µM]	

molecular target: Acetylcholinesterase (Homo sapiens) (UniProt P22303); assay: Acetylcholinesterase (AChE) small molecule antagonists: fluorescence cell-based qHTS assay (AID 1347398); settings: SH-SY5Y cells; Potency: AChE activity; outcome: AChE activity; series mostly up to 115 µM; activity change, negative = inhibition: at the top concentration; note: nearly all actives have a fitted effect of over 50% in size; note: potency is the fitted concentration of half-maximal effect
How it was run: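 Cells (SH-SY5Y) attached overnight, were dosed with compound or DMSO vehicle for 30 min at 37 C, and then incubated 40 min at room temperature with acetylthiocholine and Thiolite Green; green fluorescence indexed AChE activity.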

Compound	activity change, negative = inhibition	Potency
Cc1nn(C)c(Oc2ccccc2)c1/C=N/OCc1ccc(C(=O)OC(C)(C)C)cc1	-5.99%	
CC(=O)[C@H]1CC[C@H]2[C@@H]3CCC4=CC(=O)CC[C@]4(C)[C@H]3CC[C@]12C		28.1 µM (active) and 31.7 µM (active)
Nc1ncnc2nc[nH]c12		inactive
CCCCCC(CC)OC(=O)CCCOc1ccc(Cl)cc1Cl (stereo not given)	-6.67%	
Cc1ccc(S(=O)(=O)NC(=O)NC2CCCCCCC2)cc1	7.94% [at 53.7 µM]	
CO[C@@]1(NC(=O)C(C(=O)O)c2ccc(O)cc2)C(=O)N2C(C(=O)O)=C(CSc3nnnn3C)CO[C@@H]21 (stereo not given in full)	25.8% [at 53.7 µM]	
CC(C)C(C)(C)C(C)(C)C(C)(C)S	-5.2%	
CCCCCCCCCCCCI	-2.46%	
COc1ccc(COC(C)=O)cc1		inactive
NC(=NCCCCCCN=C(N)/N=C(\N)Nc1ccc(Cl)cc1)/N=C(\N)Nc1ccc(Cl)cc1		11.1 µM (active) and 17.7 µM (active) and 16.2 µM (active)
C/C(=C\c1ccc(C(=O)O)cc1)c1ccc2c(c1)C(C)(C)CCC2(C)C	10.1% [at 53.7 µM]	
CCCCCCCCCCCCc1ccccc1O		inactive
Cc1ccc(C(=O)O)cc1	7.09%	
CC1(C)C(=O)N(Cl)C(=O)N1Cl		inactive
OCC(CO)(CO)CO		inactive
Nc1c(CC(=O)O)cccc1C(=O)c1ccc(Br)cc1	19.6% [at 53.7 µM]	

molecular target: Acetylcholinesterase (Homo sapiens) (UniProt P22303); assay: Acetylcholinesterase (AChE) small molecule antagonists: enzyme-based qHTS assay with human liver microsomes (AID 1347399); settings: Potency: qHTS inhibition; outcome: qHTS inhibition; series mostly up to 115 µM; activity change, negative = inhibition: at the top concentration; note: nearly all actives have a fitted effect of over 60% in size
How it was run: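 Recombinant human AChE (50 mU/mL in the enzyme mix) and human liver microsomes (0.25 mg/mL final) were preincubated with compound and NADPH (0.25 mg/mL final) for 30 min at 37 C. Acetylthiocholine/DTNB was then added; thiocholine was read colorimetrically after 10 min at room temperature.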

Compound	activity change, negative = inhibition	Potency
Cc1nn(C)c(Oc2ccccc2)c1/C=N/OCc1ccc(C(=O)OC(C)(C)C)cc1	-0.116%	
O=C(O)c1nc(Cl)c(Cl)c(Cl)c1Cl	-0.542%	
O=C1c2ccccc2C(=O)C1c1ccc(Br)cc1	0.733% [at 53 µM]	
CC(C)(Oc1ccc(CCNC(=O)c2ccc(Cl)cc2)cc1)C(=O)O		inactive
C[Si]1(C)O[Si](C)(C)O[Si](C)(C)O[Si](C)(C)O1		inactive
CC(C)C(=O)OC/C=C/c1ccccc1	1.41%	
CC(=O)[C@H]1CC[C@H]2[C@@H]3CCC4=CC(=O)CC[C@]4(C)[C@H]3CC[C@]12C		inactive
c1cnc2c(n1)CCCC2	0.266%	
O=C1OC(c2ccc(O)cc2)(c2ccc(O)cc2)c2ccccc21		inactive
Cc1ccccc1OCC(O)CO (stereo not given)	-6.31% [at 53 µM]	
CCCCCCCC/C=C\CCCCCCCCN	-0.169% [at 53 µM]	
CCOC(=O)C1=NN(c2ccccc2)C(=O)C1	0.84%	
Nc1ncnc2nc[nH]c12		inactive
Cc1onc(-c2ccccc2)c1C(=O)Cl	1.06% [at 53 µM]	
CCCCCC(CC)OC(=O)CCCOc1ccc(Cl)cc1Cl (stereo not given)	-1.49%	
Cc1ccc(S(=O)(=O)NC(=O)NC2CCCCCCC2)cc1	0.463% [at 53 µM]	
OC[C@@H](O)C(O)[C@@H](O)CO (stereo not given in full)	2.06%	
CO[C@@]1(NC(=O)C(C(=O)O)c2ccc(O)cc2)C(=O)N2C(C(=O)O)=C(CSc3nnnn3C)CO[C@@H]21 (stereo not given in full)	-0.59% [at 53 µM]	
CC(C)C(C)(C)C(C)(C)C(C)(C)S	-1.96%	
CCCCCCCCCCCCI	-0.162%	

Compound	activity change, negative = inhibition	Potency
COc1ccc(COC(C)=O)cc1		inactive
NC(=NCCCCCCN=C(N)/N=C(\N)Nc1ccc(Cl)cc1)/N=C(\N)Nc1ccc(Cl)cc1		inactive
C/C(=C\c1ccc(C(=O)O)cc1)c1ccc2c(c1)C(C)(C)CCC2(C)C	-2.12% [at 53 µM]	
CCCCCCCCCCCCc1ccccc1O		inactive
CC(C=O)Cc1ccc(C(C)C)cc1 (stereo not given)	1.46%	
CCc1cc(Cc2cc(CC)cc(C(C)(C)C)c2O)c(O)c(C(C)(C)C)c1	-0.41%	
Cc1ccc(C(=O)O)cc1	0.0799%	
CN(C)c1ccc(C(=N)c2ccc(N(C)C)cc2)cc1		inactive
CN1CCC[C@@H]1c1cccnc1	0.232% [at 53 µM]	
CC1(C)C(=O)N(Cl)C(=O)N1Cl		inactive
OCC(CO)(CO)CO		inactive
CC(Cl)C(Cl)Cl (stereo not given)	0.811%	
O=C(O)CCCCCC(=O)O	-0.341%	
Oc1ccc2c(c1)-c1ccccc1C2	-0.691%	
C[C@]12CCC(=O)C=C1CC[C@@H]1[C@@H]2CC[C@@]2(C)[C@H]1CC[C@]2(O)C(=O)CO	2.85% [at 53 µM]	
CCN(CCC#N)c1ccccc1	-1.2%	
Nc1c(CC(=O)O)cccc1C(=O)c1ccc(Br)cc1	5.29% [at 53 µM]	
CN1CCC(=C2c3ccccc3CCc3cccnc32)CC1	-0.841% [at 53 µM]	
O=c1[nH]c(=O)c2cn[nH]c2[nH]1	-2.69%	
NC(=S)Nc1cccc2ccccc12	0.729% [at 10.5 µM]	
